FMDV inh: foot and mouth disease virus antiviral activity; FMDV antiviral cell-based qHTS; Potency, µM (highest dose often 57.9 µM), without a hit: top-dose activity change, negative = inhibition, actives largely listed as inhibitors; actives 1.2% (n = 410,000); AID 1159524; calls by dose curve; tested in HEK293T cells; note: read-out not given here; potency is the fitted concentration of half-maximal effect; nearly all actives have a fitted effect of over 45% in size
HCV inh: inhibitors of hepatitis C virus infection. Potency, µM (doses to about 41.8 µM), without a hit: top-dose activity change, negative = inhibition, usual class: inhibitors. actives 3.4% (n = 340,000). Huh7.5.1 HCVcc-Cre infection, luciferase reporter, 44 h; note: potency is the fitted concentration of half-maximal effect
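Antiviral activity was scored by luciferase reporter output from cells infected with HCVcc-Cre (~0.5 moi) in presence of compound, 44 h infection period, cells seeded 1,000/well 4 h prior.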
VACV Venus inh: vaccinia inhibition (Venus reporter); Vaccinia virus Venus reporter expression, fluorescence; Potency, µM (highest dose often 36.5 µM), for inactives: at the highest dose activity change, negative = inhibition, most hits filed as inhibitors; actives 0.46% (n = 330,000); AID 720580; calls by dose curve; tested in A549 cells; note: potency is the fitted concentration of half-maximal effect; nearly all actives have a fitted effect of over 30% in size
Sm TGR block: S. mansoni TGR enzyme inhibition; Q962Y6; purified TGR, DTNB reduction, TNB absorbance 405 nm; Potency, µM (highest dose often 114 µM), for inactives: at the top dose activity change, negative = inhibition, usual class: inhibitors; actives 3% (n = 360,000); AID 485364; note: potency is the fitted concentration of half-maximal effect; nearly all actives have a fitted effect of over 60% in size
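TGR 20 nM + NADPH 100 uM (dispensed conc.), cpd preinc 15 min RT; start with NADPH (500 uM addition) then DTNB (15 mM addition). Kinetic TNB absorbance, 405 nm filter. Four-parameter Hill fit across titration.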
HCMV antiviral: inhibitors of human cytomegalovirus; activity change, negative = inhibition, % at 57.5 µM; HFF cells, HCMV-luciferase reporter, 72 h; hits give low values; actives 4.5% (n = 410,000); in the data active = activity change below about -60%; inconclusive = no clear call, values can overlap the other calls; inactive = above about -39%
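Two compound doses tested in HFFs infected with HCMV-luciferase, MOI 1 PFU/cell, 72 h at 37C. Lysate luminescence read with OneGlo; data normalized against buffer-only and 10uM Salinomycin inhibitor controls.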
Vaccinia mCherry: inhibitors of vaccinia virus infection (mCherry reporter signal). Vaccinia virus mCherry reporter infection, fluorescence. Potency, µM (doses to about 36.5 µM), for the others: at the highest dose activity change, negative = inhibition, hits mostly inhibitors. actives 0.63% (n = 310,000); calls by dose curve; tested in A549 cells; note: potency is the fitted concentration of half-maximal effect; nearly all actives have a fitted effect of over 35% in size
* marks the source's active call; other numbers are inactive results. Compounds with a hit are over-represented: about 9.3% of the library has one in this group of screens. Unless noted, calls come from the whole dose curve; as a rule, active = well fitted curve in the direction sought with a large enough effect; inconclusive = small, poorly fitted or top-dose-only effect, or another doubt; inactive = no such curve, though single readings can be large; an effect the other way counts as inactive or inconclusive. % is set by controls: 0 for no effect and ±100 for the full control effect.

Screening CC(=O)Nc1ccc(NC(=O)CSc2nnc(-c3ccc4c(c3)OCO4)o2)cc1 returned FMDV inh 0.6%, HCV inh -11.1% and HCMV antiviral 0.0.
Screening Cc1nc2sc(C(c3cccs3)N3CCN(c4ccccc4)CC3)c(O)n2n1 (configuration not stated) returned FMDV inh -13.6%, HCV inh 21.5%, VACV Venus inh -9.5%, Sm TGR block 3.4%, HCMV antiviral -69.7* and Vaccinia mCherry -7.4%.
`COc1cc(C2C3C(C)N(C)C(=O)N(C)C3N(C)C(=O)N2C)ccc1O` (configuration not stated) gave FMDV inh -13.9%, HCV inh 3.8%, VACV Venus inh -13.6%, Sm TGR block -11.7% and HCMV antiviral 18.5.
CC(C)(C)c1ccc(S(=O)(=O)N2CCN(CC(=O)N3CC(=O)Nc4ccccc43)CC2)cc1 was read as FMDV inh -28.6%, HCV inh -5.8%, Sm TGR block inconclusive and HCMV antiviral -1.8.
Screening Cc1ccc(/C(N)=N/OC(=O)c2ccc(C)cc2Cl)cc1 returned FMDV inh inconclusive, HCV inh inconclusive, VACV Venus inh -10.0%, Sm TGR block -4.9%, HCMV antiviral -79.3* and Vaccinia mCherry -5.6%.
Screening O=C(c1cc(-c2ccc(Cl)cc2)n[nH]1)N1CCN(S(=O)(=O)c2ccc(Br)s2)CC1 returned FMDV inh -26.6%, VACV Venus inh inconclusive, Sm TGR block 4.4%, HCMV antiviral inconclusive and Vaccinia mCherry 11.2µM*.
`CCN(CC)C(=O)CSc1nc(-c2cccs2)cc(-c2cccs2)c1C#N` gave FMDV inh 0.0%, HCV inh 2.51µM*, Sm TGR block inconclusive and HCMV antiviral inconclusive.
`CCS(=O)(=O)c1nc(S(=O)(=O)c2ccc(Cl)cc2)c(N2CCc3ccccc3C2)s1` gave FMDV inh 9.1%, HCV inh -27.9%, VACV Venus inh 1.4%, Sm TGR block inconclusive, HCMV antiviral -72.5* and Vaccinia mCherry -15.1%.
`O=C(COC(=O)CSc1ccc(Cl)cc1)Nc1ccccc1` gave FMDV inh -16.9%, HCV inh 14.1µM*, Sm TGR block 17.8% and HCMV antiviral -9.4.
For COc1cccc(CCN2CCC(CNS(=O)(=O)c3cc(-c4cc(C)no4)ccc3C)CC2)c1 the results were FMDV inh inconclusive, HCV inh 12.6µM*, Sm TGR block -4.0% and HCMV antiviral 0.0.
For CCc1c(C(C)=O)oc2ccc3c(C)cc(=O)oc3c12 the results were FMDV inh 7.9%, HCV inh inconclusive, VACV Venus inh -10.6%, Sm TGR block -3.0%, HCMV antiviral inconclusive and Vaccinia mCherry 31.3%.
For C/C=C/c1ccc2oc(-c3ccc(O)cc3)c(C)c2c1 the results were FMDV inh 29.4%.
`O=C(COc1ccc(C(=O)c2ccccc2)cc1)Nc1cccnc1` gave FMDV inh inconclusive, HCV inh 6.31µM*, VACV Venus inh 2.4%, Sm TGR block 10.5%, HCMV antiviral -37.8 and Vaccinia mCherry -13.3%.
Screening Cc1nnc(NC(=O)CC(NC(=O)C(F)(F)F)c2ccccc2)s1 (configuration not stated) returned FMDV inh 43.7%, HCV inh 5.6%, VACV Venus inh -2.2%, Sm TGR block 3.3%, HCMV antiviral 44.2 and Vaccinia mCherry -12.0%.
`c1ccc(COc2ccc(-c3cc4nc(NCCN5CCOCC5)ccn4n3)cc2)cc1` gave FMDV inh -13.5%, VACV Venus inh -15.1%, HCMV antiviral -62.5* and Vaccinia mCherry 1.7%.
For COC(=O)C1=C(c2ccc(S(C)(=O)=O)cc2)C[C@@H]2CC[C@H]1N2C(=O)N1CCOCC1 the results were FMDV inh -10.2%, HCV inh -0.1%, VACV Venus inh -6.1%, HCMV antiviral -15.0 and Vaccinia mCherry -12.3%.
Screening Cc1ccc(NC(=O)c2ccccc2-c2ccccc2C(=O)O)cc1C returned FMDV inh -2.7%, HCV inh 8.2%, VACV Venus inh -2.6%, Sm TGR block -0.3%, HCMV antiviral inconclusive and Vaccinia mCherry inactive.
Screening Cc1ccccc1NC(=S)NC(C)C(c1ccccc1)N1CCN(C)CC1 (configuration not stated) returned FMDV inh -6.6%, HCV inh 13.4%, VACV Venus inh 12.7%, Sm TGR block 4.6%, HCMV antiviral 59.6 and Vaccinia mCherry -10.5%.
Screening COc1ccccc1CNC(=O)CN1C(=O)NC2(CCC(C)CC2)C1=O (configuration not stated) returned FMDV inh 6.0%, HCV inh 2.7%, VACV Venus inh 0.0%, HCMV antiviral 33.5 and Vaccinia mCherry -0.6%.
`O=C(CCS(=O)(=O)c1ccc(Br)cc1)Nc1ccccn1` gave FMDV inh -16.0%, HCV inh 1.6%, VACV Venus inh -10.5%, Sm TGR block 3.16µM*, HCMV antiviral inconclusive and Vaccinia mCherry -13.2%.
COc1cc(CNCc2ccccn2)ccc1OCc1c(Cl)cccc1Cl was read as FMDV inh 0.0%, HCV inh 11.2µM*, VACV Venus inh -26.4%, Sm TGR block 8.6%, HCMV antiviral -15.2 and Vaccinia mCherry -25.6%.
Screening COc1ccc(N)cc1-n1c(C)ccc1C returned FMDV inh 3.4%, HCV inh 0.708µM*, VACV Venus inh -15.8%, Sm TGR block 15.8µM*, HCMV antiviral -65.5* and Vaccinia mCherry inconclusive.
For CC(=O)N1CCC[C@H]1C(=O)NCC1Cc2cc(F)cc(-c3ccc(F)c(C)c3)c2O1 (some centres not stated) the results were FMDV inh 1.8%, VACV Venus inh -1.8% and Vaccinia mCherry -14.4%.
Cc1ccc(NC(=O)COC(=O)CCc2c[nH]c(=O)[nH]2)cc1 was read as FMDV inh -14.2%, HCV inh 12.3%, Sm TGR block 31.6µM* and HCMV antiviral 41.3.
For CCOc1ccccc1OCCCC(=O)Nc1ccc(Cl)c(S(=O)(=O)N2CCOCC2)c1 the results were FMDV inh inconclusive, HCV inh 7.94µM*, Sm TGR block -10.9% and HCMV antiviral inconclusive.
Screening CC(C)CNCC(=O)N1c2ccccc2Sc2ccccc21 returned FMDV inh -5.7%, HCV inh 5.8%, VACV Venus inh -16.1%, Sm TGR block 3.7%, HCMV antiviral -71.4* and Vaccinia mCherry inactive.
For CN(Cc1ccccc1)C(=O)NC1CCCCC1 the results were FMDV inh 14.5%, HCV inh -10.0%, Sm TGR block -4.9% and HCMV antiviral -31.3.
`CC(=O)CSc1nnc(-c2ccc3c(c2)OCO3)o1` gave FMDV inh -39.7%, HCV inh -3.7%, VACV Venus inh -12.7%, Sm TGR block -3.2%, HCMV antiviral 52.4 and Vaccinia mCherry -20.8%.
